Source: PubChem
HCV inh = qHTS Assay for Inhibitors of Hepatitis C Virus (HCV) | Potency, µM (highest dose often 41.8 µM), most hits filed as inhibitors | Huh7.5.1 HCVcc-Cre infection, luciferase reporter, 44 h | hit rate 3.4% among 340,000 | AID 651820, 2012
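Whole-lifecycle infectious HCVcc-Cre system; cells 1,000/well, compound then virus (~0.5 moi) added 4 h after plating, 44 h culture. Luciferase read 15 sec following 15 min substrate incubation, room temp.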
Pf growth 96h = Primary qHTS for delayed death inhibitors of the malarial parasite plastid, 96 hour incubation. P. falciparum luciferase reporter growth, 96 h. Potency, µM (top dose mostly 28.7 µM), most hits filed as inhibitors. hit rate 6.9% among 320,000. AID 504834, 2011
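P. falciparum expressing integrated firefly luciferase, in erythrocytes at 2% hematocrit, 0.05% parasitemia, incubated with compounds 96 h at 37 C, 5% CO2. Growth inhibition read as loss of luminescence; two-generation exposure targets delayed-death apicoplast inhibitors.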
Pf growth 48h = Primary qHTS for delayed death inhibitors of the malarial parasite plastid, 48 hour incubation. P. falciparum luciferase growth in erythrocytes, 48 h. Potency, µM (series often up to 28.7 µM), actives largely listed as inhibitors. hit rate 5.9% among 310,000
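Parasite viability was followed by luminescence of a genomically integrated firefly luciferase. Cultures held 0.1% parasitemia at 2% hematocrit (final), incubated under 5% CO2 at 37 C.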
CHX counter = Cycloheximide Counterscreen for Small Molecule Inhibitors of Shiga Toxin. cell reporter, cycloheximide protein synthesis inhibition counterscreen. max response, %. hit rate 12% among 300,000; in the data active = max response mostly above about 13%, no sharp cut-off; inactive = mostly below about 14%; note: read at 38.3 µM for the half of the compounds with a filed dose
HCMV inh = qHTS Assay for inhibitors of the human cytomegalovirus (HCMV); AID 1259415, 2018; activity change, negative = inhibition, % at 57.5 µM; HFF cells, HCMV-luciferase reporter, 72 h; stronger effect = lower value; hit rate 4.5% among 410,000; in the data active = activity change below about -60%; inconclusive = no clear call, values can overlap the other calls; inactive = above about -39%
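Compounds were evaluated in HFFs infected with an HCMV luciferase reporter virus (MOI 1 PFU/cell). Luciferase in lysates collected 72 h post infection served as the replication measure.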
Shiga toxin inh = A qHTS for Small Molecule Inhibitors of Shiga Toxin; Vero cells, Shiga toxin protein synthesis inhibition reporter; inhibition, % at 38.7 µM; hit rate 9.2% among 290,000; AID 2315, 2010; in the data active = inhibition mostly above about 28%, no sharp cut-off; inactive = mostly below about 43%
Numbers stand for hits; n = inactive; u = inconclusive; x = no result given; + = active, no number; [ ] = dose if it differs, or a comment. The list is not random: actives were taken first. Their share in the collection is about 21%. Unless noted, calls come from the whole dose curve; as a rule, active = well fitted inhibition curve with a large enough effect; inconclusive = small, poorly fitted or top-dose-only effect, or another doubt; inactive = no such curve, though single readings can be large or run the other way.

SMILES	HCV inh	Pf growth 96h	Pf growth 48h	CHX counter	HCMV inh	Shiga toxin inh
Cc1cccc(OCc2nc(C#N)c(N3CCCC3)o2)c1	u	u	n	n	n	n
CCOc1ccc2c(c1)C(C)=CC(C)(C)N2C(=O)Nc1ccccc1F	n	9.28µM	n	n	n	n
O=C(CNC(=O)c1cccc(F)c1)N/N=C/c1cccs1	n	n	n	n	-62.2	n
COCCn1nnnc1C(C(C)C)N(Cc1ccccc1)Cc1cc2cc(OC)ccc2[nH]c1=O (configuration not stated)	u	n[5.75 µM]	8.3µM	n	n	n
COc1ccccc1-n1c(SCC(=O)NCc2ccc3c(c2)OCO3)nc2cc([N+](=O)[O-])ccc21	25µM	u	u	n	n	n
S=C(NCc1ccncc1)Nc1cccc(Cl)c1	n	n	u	n	n	n
O=C(O)c1ccc(CSc2nc3ccccc3[nH]2)cc1	n	u	n	n	n	n
CCCn1nc(NC(=O)C2CCCO2)c2cc3cccc(C)c3nc21 (configuration not stated)	11µM	n	n	n	n	n
CC(Oc1ccc(Cl)cc1)C(=O)NCCN1C(=O)S/C(=C\c2cccnc2)C1=O (configuration not stated)	u	n	n	n	-70.6	n
COc1ccccc1N1CCN(CCCCN2C(=O)c3ccccc3C2=O)CC1	u	x	x	x	-102	x
Cc1cc(/C=N/NC(=O)c2cccc(F)c2)c(C)n1-c1ccccc1	u	u	n	n	n	n
COc1cc(/C=C2\CC/C(=C\c3cc(OC)c(OC)c(OC)c3)C2=O)cc(OC)c1OC	13µM	2.1µM	2.6µM	n	n	n
Cc1nc2c(C(=O)N3CCN(C)CC3)cnn2c(C)c1Cc1ccc(Cl)cc1	n	n	x	n	n	n
CN(C)CCNC(=O)c1c(CSc2ccccc2)noc1C(=O)NCc1ccccc1	u	9.3µM	u	n	n	n
O=C(c1cccs1)N(Cc1ccccn1)Cc1ccco1	n	n	n	n	n	n
Cc1ccc(N(Cc2cccs2)C(=O)COc2ccccc2[N+](=O)[O-])cc1	x	x	x	x	-68	x
Cc1ccc(NC(=O)COC(=O)c2nn(-c3ccc(Cl)cc3)cc2O)cc1	n	x	x	x	n	x
CCCN(CC(=O)Nc1ccccc1OC)C(=O)c1ccncc1	n	n	n	n	u	n
CCCCNC(=S)NNC(=O)c1csc(C(C)C)c1	n	n	n	n	n	30
CCOc1ccccc1CNC(=O)CN1C(=O)CCc2cc(S(=O)(=O)N3CCCCC3)ccc21	x	x	x	x	n	x
CN(C(=O)/C=C/c1cnc2ccccc2c1)C1CCCCC1	n	n	n	26	n	70
Cc1ccc(CNc2ncccc2-c2nc3cc(Cl)ccc3o2)cc1	n	n	n	n	n	n
Cc1nn(-c2ccccc2)c2c1N(CC(=O)N1CCN(c3ccc(F)cc3)CC1)C(=O)CS2	x	x	x	x	n	x
Cc1ccc(N=Nc2ccc(O)c(/C=N\NC(=O)c3ccc(N)cc3)c2)cc1C	u	n	x	n	n	n
O=C(Nc1ccc2c(c1)oc1ccccc12)C1CC1	10µM	x	n	46.3	n	95.3
SMILES	HCV inh	Pf growth 96h	Pf growth 48h	CHX counter	HCMV inh	Shiga toxin inh
CCOc1ccc(N=C2NC(=O)C(CC(=O)O)S2)cc1 (configuration not stated)	n	n	n	n	n	n
O=C(COc1ccc2c(c1)OCO2)Nc1nncs1	n	n	n	18	n	n
Cc1nc2c(C(=O)NCc3ccco3)cnn2c(C)c1Cc1ccc(F)cc1Cl	13µM	n	u	n	n	n
CN1CCN(C(=O)c2cccc(-c3ccc4nccn4c3)c2)CC1	x	x	x	x	n	x
Cc1cccc(NS(=O)(=O)c2c(C(=O)N3CCCC3)c(C)n(C)c2C)c1	n	n	n	n	+	n
CC[C@]12c3[nH]c4ccc(Cl)cc4c3CCN1C(=O)[C@@H](CC(=O)NCCc1ccccn1)C[C@@H]2C(=O)N1CCN(C(=O)c2ccco2)CC1	u	x	x	x	n	x
